# FLuc inh: blocks purified firefly luciferase enzyme activity | Potency, µM (series often up to 115 µM), hits mostly inhibitors | purified P. pyralis luciferase, luminescence, biochemical | 76,000 tested, 2.5% active | P08659; also: % is scaled to controls: 0 for no effect and ±100 for the full control effect; nearly all actives have a fitted effect of over 65% in size
# Target sequence (P08659 whole entry, looked up): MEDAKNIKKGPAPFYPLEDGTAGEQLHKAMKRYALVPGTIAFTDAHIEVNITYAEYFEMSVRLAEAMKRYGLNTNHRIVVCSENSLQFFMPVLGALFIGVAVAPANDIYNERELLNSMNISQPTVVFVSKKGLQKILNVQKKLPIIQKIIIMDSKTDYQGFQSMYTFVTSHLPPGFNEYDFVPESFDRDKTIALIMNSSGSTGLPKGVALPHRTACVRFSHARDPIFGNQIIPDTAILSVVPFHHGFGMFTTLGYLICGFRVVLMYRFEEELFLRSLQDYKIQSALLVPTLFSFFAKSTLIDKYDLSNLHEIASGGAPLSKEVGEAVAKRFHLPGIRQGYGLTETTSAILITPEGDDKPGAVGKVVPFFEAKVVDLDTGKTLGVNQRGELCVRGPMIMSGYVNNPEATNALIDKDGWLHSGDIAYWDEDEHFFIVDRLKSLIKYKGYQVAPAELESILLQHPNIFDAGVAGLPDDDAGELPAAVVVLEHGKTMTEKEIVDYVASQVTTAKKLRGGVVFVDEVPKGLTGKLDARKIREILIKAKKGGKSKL
#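 FLuc 10nM, D-luciferin 10uM, ATP 10uM, Mg acetate 10mM, Tris acetate pH 7.5, Tween/BSA; cpd qHTS; enzyme added last; CCD luminescence.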
# HEK293 tox: cytotoxic compounds in HEK 293 cells; HEK 293 viability, ATP luminescence (CellTiter-Glo), 48-72 h; Potency, µM (highest dose often 115 µM), without a hit: at the top dose activity change, negative = cytotoxicity, most hits filed as inhibitors; 94,000 tested, 6.6% active; AID 1345083; also: % is scaled to controls: 0 for no effect and ±100 for the full control effect; nearly all actives have a fitted effect of over 60% in size
#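 Cytotoxicity was scored by loss of ATP-coupled luminescence (CellTiter-Glo) in HEK 293 cells. Compound treatment ran 48 or 72 hr at 37 degree Celsius, 5% CO2, 95% humidity.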
# NIH3T3 tox: cytotoxic compounds in NIH 3T3 cells. NIH 3T3 viability, CellTiter-Glo ATP luminescence, 48-72 h. Potency, µM (series often up to 96.7 µM), inactives show top-dose activity change, negative = cytotoxicity, most hits filed as inhibitors. 94,000 tested, 4.3% active. AID 1345082; also: % is scaled to controls: 0 for no effect and ±100 for the full control effect; nearly all actives have a fitted effect of over 55% in size
#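 Luminescent ATP readout (CellTiter-Glo, 10 min RT) after 48 or 72 hr compound exposure of NIH 3T3 cells seeded at 400 cells/well in 1536-well format; quantitative HTS.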
# NPR1 antag: antagonists of human natriuretic peptide receptor Npr1. Potency, µM (highest dose often 46.3 µM), for the others: top-dose activity change, negative = inhibition, hits mostly inhibitors. HEK293 hNpr1 GloSensor cGMP, ANP-stimulated luminescence. AID 1347048. P16066. 76,000 tested, 1.6% active; calls by dose curve; also: % is scaled to controls: 0 for no effect and ±100 for the full control effect; nearly all actives have a fitted effect of over 60% in size
#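 Compound pre-incubated 30 min at room temperature on GloSensor-loaded HEK293 cells stably carrying hNpr1 and the pGS-40F cGMP biosensor. Stimulation uses hNppA at 0.1 nM final; luminescence is taken at baseline and 20 min post-agonist.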
# NPR1 antag cnf: confirmation of human Npr1 natriuretic peptide receptor antagonists | 1,400 tested, 76% active | Potency, µM (top dose mostly 57.6 µM), inactives show top-dose activity change, negative = inhibition, usual class: inhibitors | shares compounds with NPR1 antag | AID 1347044 | HEK293 hNpr1 cGMP GloSensor luminescence, ANP-stimulated; calls by dose curve; also: nearly all actives have a fitted effect of over 70% in size
# NPR2 antag: antagonizes human Npr2, subtype selectivity check; shares compounds with NPR1 antag; HEK293 hNpr2 GloSensor cGMP luminescence, CNP-stimulated; Potency, µM (series often up to 57.6 µM), for inactives: at the highest dose activity change, negative = inhibition, actives largely listed as inhibitors; 1,400 tested, 67% active; calls by dose curve; also: nearly all actives have a fitted effect of over 70% in size
# FLuc inh counter: counter-screen for Npr1 antagonists: firefly luciferase inhibitors; shares compounds with NPR1 antag; purified FLuc enzyme, luminescence, Km substrate; Potency, µM (series often up to 57.6 µM), inactives show at the highest dose activity change, negative = inhibition, hits mostly inhibitors; 1,400 tested, 0.7% active; AID 1347047; also: 0% is about no effect
# GloSensor ctrl: reduces cGMP signal in GloSensor control cells; 1,400 tested, 69% active; shares compounds with NPR1 antag; Potency, µM (highest dose often 57.6 µM), for the others: at the top dose activity change, negative = inhibition, usual class: inhibitors; HEK293 GloSensor cGMP, SNP-stimulated, luminescence; AID 1347051; calls by dose curve; also: % is scaled to controls: 0 for no effect and ±100 for the full control effect; nearly all actives have a fitted effect of over 70% in size
# * hit, by the source's call; i = inactive; ? = inconclusive; . = not tested or not shown; [ ] = remark or other dose. Only some compounds are listed: those with a hit (about 11% of all), similar ones and a draw of the others. Unless noted, calls follow the shape of the dose curve; as a rule, active = well fitted curve in the direction sought with a large enough effect; inconclusive = small, poorly fitted or top-dose-only effect, or another doubt; inactive = no such curve, though single readings can be large; an effect the other way counts as inactive or inconclusive. Potency is read from the fitted curve at half-maximal effect.
SMILES,FLuc inh,HEK293 tox,NIH3T3 tox,NPR1 antag,NPR1 antag cnf,NPR2 antag,FLuc inh counter,GloSensor ctrl
COc1ccc(-c2cc(C[C@@H]3C[C@H](NCc4ccncc4)C3(C)C)no2)cc1,i,?,?,22µM*,20µM*,28µM*,-2%[86.2 µM],20µM*
CCCNC(=O)C1CCCCc2nnc(-c3ccccc3)n21 (stereo not drawn),.,1%,i,.,.,.,.,.
CNC(=O)c1ccc(CC2CCN(C(C)=O)CC2)cc1,i,-26%,-27%,6%,.,.,.,.
CCC1Oc2ccc(NC(=O)c3ccc(OC)c(OC)c3)cc2CN(Cc2ccc(Cl)cc2)C1=O (stereo not drawn),i,?,-24%,-7%,.,.,.,.
O=C(c1cc2n(n1)CC(c1ccc(Cl)cc1)OC2)N1CCN(c2ccc(Cl)cc2)CC1 (stereo not drawn),i,32µM*,?,13µM*,?,?,0%,?
Cn1ncc2c(C(=O)Nc3cccc(F)c3)cc(-c3ccccc3F)nc21,.,?,-20%,.,.,.,.,.
Cc1ccc(C(=O)N2CCN(C(=O)c3nnn4c3COC(c3ccc(F)cc3)C4)CC2)cc1C (stereo not drawn),i,45µM*,?,11µM*,27µM*,22µM*,0%,24µM*
CC(=O)N1CCCC1C(=O)N1CCCC1c1nc2ccncc2[nH]1 (stereo not drawn),.,-5%[172 µM],-14%[138 µM],.,.,.,.,.
CC1(C)CN(Cc2cn(Cc3ccccc3)nc2-c2cc3ccccc3o2)CCO1,i,?,?,-3%,.,.,.,.
CCOc1cc(CN2CCC(C)(c3noc(C4CCOCC4)n3)CC2)ccc1O,i,-3%,2%,1%,.,.,.,.
COc1cccc(CNC(=O)c2cn3cc(-c4cccc(C#N)c4)sc3n2)c1,.,?,-21%,.,.,.,.,.
COc1ccc(C(=O)N2CCC(Cc3nncn3-c3ccccc3)C2)cc1F (stereo not drawn),.,i,1%,.,.,.,.,.
O=C(c1ccccc1Cl)N1CCN(c2cc(-c3ccc(Cl)cc3)[nH]n2)CC1,i,?,?,7.9µM*,14µM*,14µM*,-5%,11µM*
COc1ccc(C2Cn3nnc(C(=O)N4CCN(C(=O)c5ccc(F)cc5)CC4)c3CO2)cc1 (stereo not drawn),i,?,-12%,?,22µM*,?,-1%,22µM*
Cc1nn(-c2ccccc2)c2c1C(C)N(C1CCN([S+](=O)([O-])c3ccc(C4CC4)cc3)C1)C2=O (stereo not drawn),.,-33%,?,.,.,.,.,.
CCCS(=O)(=O)N1CCC(N2CC(OCC3CC3)C23CCCCC3)CC1 (stereo not drawn),.,-3%,?,.,.,.,.,.
CC(=O)Nc1ccc(S(=O)(=O)N[C@H]2CO[C@H]3[C@@H]2OC[C@@H]3Nc2nccc(-c3cccc(F)c3)n2)cc1,i,16µM*,?,11µM*,14µM*,17µM*,1%,12µM*
CN(C(=O)C1(c2ccc(Cl)cc2)CCOCC1)C1CCc2ccccc21 (stereo not drawn),.,?,?,.,19µM*,9.7µM*,5%,6%

# Source: PubChem BioAssay
